From PubChem BioAssay (NCATS)
Inconclusive results are not listed. Values without a mark were called inactive. The source made the active and inactive calls. Calls follow the shape of the full dose curve.

test: Cytotoxicity counterscreen for inhibitors of SARS-CoV-2 cell entry (AID 1645845); settings: cell viability (SARS-CoV-2 entry assay cells); series mostly up to 57.1 µM; activity change, negative = cytotoxicity: at the top concentration; also: nearly all actives have a fitted effect of over 50% in size
Method in brief: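 Counterscreen run in the same HEK293-ACE2 line as the pseudotyped-particle entry assay, without particles. Viability after 48 h at 37 C was read as ATP luminescence, scaled between cell-containing and cell-free wells.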
% is scaled to controls: 0 for no effect and ±100 for the full control effect; potency is read from the fitted curve at half-maximal effect.

Row | SMILES | Potency | activity change, negative = cytotoxicity | outcome
1 | C=CC(=O)Nc1cccc(Nc2nc(Nc3ccc(N4CCN(C(C)=O)CC4)cc3OC)ncc2C(F)(F)F)c1 | 31.6 µM (active) |  | 
2 | C[C@H](Nc1ncnc2nc[nH]c12)c1cc2cccc(Cl)c2c(=O)n1-c1ccccc1 |  | 2.56% | 
3 | C/C=C/C/C=C/CCC(=O)[C@H]1O[C@H]1C(N)=O |  | 1.4% | 
4 | C=C1C(=O)O[C@@H]2[C@H]3C(C)=CC[C@@]34O[C@@]4(C)CC[C@@H]12 |  |  | inactive
5 | CN(C)C/C=C/C(=O)Nc1cc2c(Nc3ccc(F)c(Cl)c3)ncnc2cc1O[C@H]1CCOC1 |  | 1.91% | 
6 | Cc1ccc(-n2nc(C(C)(C)C)cc2NC(=O)NCc2cc(F)ccc2Oc2ccc3c(cnn3CCO)c2)cc1 |  | -20.8% | 
7 | Cn1cc(-c2cc(Oc3cc(F)c(NC(=O)C4(C(=O)Nc5ccccc5)CC4)cc3F)ccn2)cn1 |  | -27.8% | 
8 | CO[C@H]1/C=C/O[C@@]2(C)Oc3c(C)c(O)c4c(O)c(c5c(nc6cc(C)ccn65)c4c3C2=O)NC(=O)/C(C)=C\C=C\[C@H](C)[C@H](O)[C@@H](C)[C@@H](O)[C@@H](C)[C@H](OC(C)=O)[C@@H]1C |  | -8.31% | 
9 | CO[C@H]1C[C@@H]2CC[C@@H](C)[C@@](O)(O2)C(=O)C(=O)N2CCCC[C@H]2C(=O)O[C@H]([C@H](C)C[C@@H]2CC[C@@H](OP(C)(C)=O)[C@H](OC)C2)CC(=O)[C@H](C)/C=C(\C)[C@@H](O)[C@@H](OC)C(=O)[C@H](C)C[C@H](C)/C=C/C=C/C=C/1C |  | -27.2% | 
10 | COc1cc2c(cc1OC(C)C)[C@H](c1ccc(Cl)cc1)N(c1ccc(N(C)CC3CCC(N4CCN(C)C(=O)C4)CC3)cc1)C(=O)C2 (some centres undefined) |  |  | inactive
11 | C=C1C(=O)OC2/C=C(/C)CC/C=C(/C)CCC12 (centres undefined) |  | 1.64% | 
12 | O=C(/C=C/c1ccc(/C=C/C(=O)Nc2ccc(C3=NCCN3)cc2)cc1)Nc1ccc(C2=NCCN2)cc1 |  | -2.26% [at 5.25 µM] | 
13 | Cc1c(CN2CCN(C(=O)[C@H](C)O)CC2)sc2c(N3CCOCC3)nc(-c3cnc(N)nc3)nc12 |  | -13.8% | 
14 | Cc1cc(N2CCOCC2)ccc1Nc1nc(NC2CCCCC2)c2[nH]cnc2n1 |  | -1.54% | 
15 | CC[C@@H](Oc1cccc(CN(CCCOc2ccc(OC)cc2)c2nc3ccccc3o2)c1)C(=O)O |  |  | inactive
16 | C[C@@H]1Cc2c([nH]c3ccccc23)[C@@H](c2c(F)cc(/C=C/C(=O)O)cc2F)N1CC(C)(C)F |  |  | inactive
17 | CC(=O)O/N=C1/C(c2c(O)[nH]c3cc(Br)ccc23)=Nc2ccccc21 |  | 3.12% | 
18 | O=C(Nc1ccc(OC(F)(F)Cl)cc1)c1cnc(N2CC[C@@H](O)C2)c(-c2ccn[nH]2)c1 |  | -24.5% | 
19 | Cc1ccc(C(=O)Nc2ccc(CN3CCN(C)CC3)c(C(F)(F)F)c2)cc1C#Cc1cnc2[nH]ncc2c1 | 31.6 µM (active) |  | 
20 | Cc1ccccc1-n1nc(-c2c(-c3ccc(F)cc3)nn3c2NC[C@@H](CO)C3)ccc1=O |  | 4.66% | 

Row | SMILES | Potency | activity change, negative = cytotoxicity | outcome
21 | Cc1nnn(C)c1-c1cnc2c3ccc(C(C)(C)O)cc3n([C@H](c3ccccc3)C3CCOCC3)c2c1 |  | -14.2% | 
22 | O=C(O)/C(S)=C/c1ccc(I)cc1 |  | 1.15% | 
23 | Cc1cccc(-c2[nH]ncc2-c2ccc(F)c(-c3cnn(CCO)c3)c2)n1 |  | -3.01% | 
24 | C=C1CCC2[C@](C)(CO)C(O)CC[C@]2(C)C1C/C=C1/C(=O)OCC1O (some centres undefined) |  | -21% | 
25 | CC(C)NCCCn1c(Sc2cc(Cl)cc(Cl)c2)nc2c(N)ncnc21 |  |  | inactive
26 | O=c1sn(-c2cccc3ccccc23)c(=O)n1Cc1ccccc1 |  | 4.69% | 
27 | COc1ccc(CNC(=O)c2cc(-c3cncc(Cl)c3)cnc2-c2ccccn2)nc1OC |  |  | inactive
28 | O=C(CCl)Nc1cccc(NC2=NS(=O)(=O)c3ccccc32)c1 |  |  | inactive
29 | Cc1ccc(C(=O)Nc2ccc(Oc3cc4cnn(C)c4cc3-c3cn[nH]c3)c(F)c2)c(=O)n1-c1ccc(F)cc1 |  | -24.5% | 
30 | Cc1noc2c1-c1ccccc1C(c1ccc(Cl)cc1)=N[C@H]2CC(N)=O |  |  | inactive
31 | Cc1noc(C)c1-c1ccc(-c2cc(C(N)=O)c(NC(N)=O)s2)c(O[C@H]2CCNC2)c1 |  | -21.4% | 
32 | CCCCCCCCCCCCCCCCOCCCOP(=O)(O)COC(CO)Cn1ccc(N)nc1=O (centres undefined) |  | -8.34% | 
33 | O=C(Cc1cccc(OC(F)(F)F)c1)Nc1ccc(CCCCc2nnc(NC(=O)Cc3ccccn3)s2)nn1 |  | 1.82% | 
34 | COc1ccc2nc3n[nH]c(C)c3c(NCCOCCO)c2c1 |  | -10.7% | 
35 | Cn1cncc1C(N)(c1ccc(Cl)cc1)c1ccc2c(c1)c(-c1cccc(Cl)c1)cc(=O)n2C (centres undefined) | 8.91 µM (active) |  | 
36 | CNC(=O)[C@@H](NC(=O)[C@H](CC(C)C)[C@H](O)C(=O)NO)C(C)(C)C |  |  | inactive
37 | COc1ccc2c(c1)C(c1ccc(F)cc1)=C(CN1CCCC1)CO2 |  |  | inactive
38 | CC1(C)OCCn2c1nc1c(N3CCOCC3)nc(-c3cnc(N)nc3)nc12 |  | -15.8% | 
39 | O=C(C(c1ccccc1)c1ccccc1)N1CCN(CC(O)COc2cccc3ncccc23)CC1 (centres undefined) |  | -23.9% | 
